Data taken from PubChem BioAssay (EPA / NIEHS).
The source made the active and inactive calls. Rule for the calls: active = hit-call score of the fitted dose curve at least 0.9, where 1 is the maximum; inactive = score below 0.9.

Experiments:
[1] = target: Transcription factor E2F1 (Homo sapiens) (UniProt Q01094); assay: ATG_E2F_CIS: Attagene CIS-FACTORIAL HepG2 Assay for human E2F Transcription Factor 1 (AID 2282935); conditions: HepG2 Attagene cis-reporter, E2F reporter RNA transcripts; actives raise or lower the signal
Outline: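 Total RNA from 24 h-treated, reporter-transfected HepG2 cells undergoes DNase I treatment, oligo(dT) reverse transcription, PCR and 6-FAM primer extension before capillary electrophoresis.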

[2] = ATG_E_Box_CIS: Attagene CIS-FACTORIAL HepG2 Assay for human Enhancer Box (E-box) (AID 2282936); conditions: HepG2 E-box cis-reporter transcription, actives raise or lower the signal
Outline: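 DMSO served as negative control and baseline for bidirectional fitting. Human hepatoma HepG2 cells, transiently transfected with cis-reporter constructs, were dosed 24 h; reporter mRNA read by RT-PCR and capillary electrophoresis.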

[3] = ATG_M_61_CIS: Attagene CIS-FACTORIAL HepG2 Assay for M61 Transcription Factor (Internal Marker) (AID 2282937); conditions: HepG2 Attagene CIS-FACTORIAL M61 internal marker reporter; actives raise or lower the signal
Outline: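 Endogenous transcription factor activity in HepG2 is read through transiently transfected cis-element reporter units. After 24 h dosing, RNA undergoes reverse transcription, PCR and primer extension with 6-FAM before capillary electrophoresis; DMSO-referenced bidirectional fit.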

[4] = ATG_EGR_CIS: Attagene CIS-FACTORIAL HepG2 Assay for human Early Growth Response 1 (EGR1) (AID 2282938); conditions: HepG2 Attagene CIS-FACTORIAL EGR reporter mRNA; actives raise or lower the signal
Outline: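 Activity is taken as induction or loss of reporter mRNA versus DMSO, fitted bidirectionally. Transcripts from cis-regulated reporter units in transiently transfected HepG2 were measured after 24 h by RT-PCR with capillary electrophoresis.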

[5] = ATG_M_19_CIS: Attagene CIS-FACTORIAL HepG2 Assay for M19 Transcription Factor (Internal Marker) (AID 2282939); conditions: HepG2 Attagene CIS-FACTORIAL M19 internal marker reporter; actives raise or lower the signal
Outline: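 Background-control endpoint from a multiplexed HepG2 reporter panel. Cells carrying cis-regulated reporter constructs are treated 24 h, then reporter transcripts are amplified, fluorescently labelled and sized by capillary electrophoresis. DMSO defines baseline.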

[6] = ATG_ERE_CIS: Attagene CIS-FACTORIAL HepG2 Assay for Estrogen Response Element (ERE) (AID 2282940); conditions: HepG2 ERE cis-reporter, Attagene RNA transcript; actives raise or lower the signal
Outline: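 Cells used were human hepatoma HepG2, transfected with multiple reporter transcription units under cis-regulatory promoters. Reporter mRNA, read 24 h post-dosing via fluorescent RT-PCR products on capillary electrophoresis, was fitted bidirectionally relative to DMSO.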

[7] = ATG_Ets_CIS: Attagene CIS-FACTORIAL HepG2 Assay for human Erythroblast Transformation Specific (ETS) (AID 2282941); conditions: HepG2 ETS cis-reporter transcription, actives raise or lower the signal
Outline: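 HepG2 cells transfected with multiple cis-regulated reporter units measuring endogenous ETS-driven transcription, 24 h after dosing. Reporter mRNA quantified by RT-PCR with capillary electrophoresis; bidirectional fit relative to DMSO.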

[8] = target: Hepatocyte nuclear factor 3-beta (Homo sapiens) (UniProt Q9Y261); assay: ATG_FoxA2_CIS: Attagene CIS-FACTORIAL HepG2 Assay for human Forkhead box A2 (FOXA2) (AID 2282942); conditions: HepG2 cis-reporter transcription factor activity, 24 h; actives raise or lower the signal
Outline: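 Reporter transcript induction is measured by fluorescence after capillary electrophoresis of RT-PCR products from HepG2 cells exposed 24 h. Cis-regulated reporter units report endogenous factor activity; curves fitted both directions against DMSO.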

[9] = ATG_FoxO_CIS: Attagene CIS-FACTORIAL HepG2 Assay for human Forkhead box O (FoxO) (AID 2282943); conditions: HepG2 Attagene cis-reporter, FoxO element, mRNA; actives raise or lower the signal
Outline: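 Human hepatoma HepG2 cells carry transiently introduced reporter transcription units controlled by cis promoter elements. Chemical treatment lasted 24 h, and mRNA signal was compared with DMSO.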

[10] = ATG_GATA_CIS: Attagene CIS-FACTORIAL HepG2 Assay for human GATA Binding Protein (AID 2282944); conditions: HepG2 GATA cis-element reporter, Attagene multiplex mRNA; actives raise or lower the signal
Outline: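 Endogenous transcription factor activity was captured through cis-promoter-driven reporters in transfected HepG2 cells. After 24 h exposure, reporter transcripts were quantified by RT-PCR with fluorescent capillary electrophoresis, and responses fitted both directions against DMSO.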

[11] = ATG_GLI_CIS: Attagene CIS-FACTORIAL HepG2 Assay for human Zinc Finger Protein GLI1 (AID 2282945); conditions: HepG2, Attagene cis-factorial reporter mRNA, GLI element; actives raise or lower the signal
Outline: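 Bidirectional curve fits relative to DMSO, using reporter mRNA levels from RT-PCR plus capillary electrophoresis. Cells were HepG2 transiently carrying cis-regulated reporter constructs, harvested 24 h after dosing.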

[12] = ATG_GRE_CIS: Attagene CIS-FACTORIAL HepG2 Assay for human Glucocorticoid Response Elements (GRE) (AID 2282947); conditions: HepG2 GRE cis-reporter, Attagene multiplex mRNA; actives raise or lower the signal
Outline: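 Assay uses human hepatoma HepG2 cells transfected with cis-promoter reporter units, exposed 24 h. mRNA from reporters detected by RT-PCR plus capillary electrophoresis; DMSO serves as negative control and baseline.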

[13] = ATG_ISRE_CIS: Attagene CIS-FACTORIAL HepG2 Assay for human Interferon Regulatory Factor 1 (IRF1) binding to an Interferon-Stimulated Response Element (ISRE) (AID 2282948); conditions: HepG2 ISRE cis-reporter (Attagene), mRNA transcription readout; actives raise or lower the signal
Outline: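 Transiently transfected HepG2 cells carrying cis-element reporter units, dosed 24 hours. Reporter mRNA quantified by RT-PCR, fluorescent primer extension, HpaI digestion and capillary electrophoresis. Bidirectional fitting relative to DMSO.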

[14] = ATG_M_32_CIS: Attagene CIS-FACTORIAL HepG2 Assay for M32 Transcription Factor (Internal Marker) (AID 2282949); conditions: HepG2 Attagene cis-factorial M32 reporter, mRNA; actives raise or lower the signal;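 note: background control marker of the multiplexed CIS panel rather than a real target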
Outline: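 Internal background marker read-out: RT-PCR/capillary electrophoresis fluorescence of reporter transcripts from transiently transfected HepG2 cells after 24 h chemical exposure. Activity fitted bidirectionally relative to DMSO negative control.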

[15] = ATG_M_06_CIS: Attagene CIS-FACTORIAL HepG2 Assay for M06 Transcription Factor (Internal Marker) (AID 2282950); conditions: HepG2 Attagene CIS-FACTORIAL M06 internal marker reporter; actives raise or lower the signal
Outline: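 Steps: transfect HepG2 with multiplexed cis-element reporter constructs; dose chemical 24 h; extract RNA with DNase treatment; reverse-transcribe, PCR-amplify, 6-FAM label, HpaI digest; separate fragments by capillary electrophoresis. Activity fitted both directions versus DMSO.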

[16] = target: Hypoxia-inducible factor 1-alpha (Homo sapiens) (UniProt Q16665); assay: ATG_HIF1a_CIS: Attagene CIS-FACTORIAL HepG2 Assay for human Hypoxia Inducible Factor 1 (HIF1A) (AID 2282951); conditions: HepG2 Attagene cis-factorial HIF1a reporter transcription; actives raise or lower the signal
Outline: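 Fluorescence intensity of capillary-separated, 6-FAM-labelled reporter amplicons gives mRNA induction in HepG2 cells carrying transfected cis-promoter reporter units; cells exposed 24 h, responses fitted up or down from DMSO.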

[17] = target: Hepatocyte nuclear factor 6 (Homo sapiens) (UniProt Q9UBC0); assay: ATG_HNF6_CIS: Attagene CIS-FACTORIAL HepG2 Assay for human Hepatocyte Nuclear Factor 6 (HNF6) (AID 2282952); conditions: HepG2 Attagene cis-factorial HNF6 reporter transcription; actives raise or lower the signal
Outline: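 HepG2 cells transiently transfected with cis-element-driven multiple reporter transcription units, dosed 24 h; reporter mRNA quantified by RT-PCR, FAM primer extension, HpaI digestion and capillary electrophoresis; bidirectional fit versus DMSO baseline.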

[18] = target: Heat shock factor protein 1 (Homo sapiens) (UniProt Q00613); assay: ATG_HSE_CIS: Attagene CIS-FACTORIAL HepG2 Assay for human Heat Shock Transcription Factor 1 (HSE) (AID 2282953); conditions: HepG2 HSE cis-reporter, Attagene RNA transcription; actives raise or lower the signal
Outline: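 Cells were transfected with cis-element-driven reporter constructs, dosed for 24 h, then total RNA was reverse-transcribed and reporter cDNA amplified, FAM-labelled and digested with HpaI. Fragments were resolved by capillary electrophoresis; gain or loss was fitted against DMSO.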

[19] = ATG_MRE_CIS: Attagene CIS-FACTORIAL HepG2 Assay for human Metal Responsive Element (MRE) (AID 2282954); conditions: HepG2 MRE cis-reporter transcription, Attagene multiplex; actives raise or lower the signal
Outline: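 After a 24 h chemical exposure, transiently transfected HepG2 cells yield RNA whose reporter sequences are amplified, FAM-labelled and sized by capillary electrophoresis. Curves are fitted bidirectionally relative to DMSO.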

[20] = target: Bile acid receptor (Homo sapiens) (UniProt Q96RI1); assay: ATG_IR1_CIS: Attagene CIS-FACTORIAL HepG2 Assay for human Nuclear Receptor Subfamily 1 Group H Member 4 (NR1H4), IR1 submotif (AID 2282946); conditions: IR1 reporter transcription, actives raise or lower the signal
Outline: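 Cells (human HepG2) carry transiently transfected cis-promoter reporter transcription units. Compounds are incubated 24 h, total RNA is reverse-transcribed and amplified, and labelled fragments are resolved by capillary electrophoresis. Curves use DMSO as baseline.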

Measured: AC50

Hepatocyte nuclear factor 3-beta (Homo sapiens), sequence (Q9Y261 whole entry, looked up): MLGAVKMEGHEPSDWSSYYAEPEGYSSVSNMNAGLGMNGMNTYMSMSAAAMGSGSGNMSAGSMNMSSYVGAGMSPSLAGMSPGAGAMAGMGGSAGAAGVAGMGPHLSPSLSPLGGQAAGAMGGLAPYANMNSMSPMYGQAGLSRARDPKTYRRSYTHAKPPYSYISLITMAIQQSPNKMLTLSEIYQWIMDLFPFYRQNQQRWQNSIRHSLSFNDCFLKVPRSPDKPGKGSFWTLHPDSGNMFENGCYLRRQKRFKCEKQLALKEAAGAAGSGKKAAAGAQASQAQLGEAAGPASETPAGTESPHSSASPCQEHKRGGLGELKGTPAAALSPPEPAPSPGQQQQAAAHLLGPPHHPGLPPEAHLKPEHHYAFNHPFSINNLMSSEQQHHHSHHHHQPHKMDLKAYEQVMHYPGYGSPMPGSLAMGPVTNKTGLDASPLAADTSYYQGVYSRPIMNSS
Heat shock factor protein 1 (Homo sapiens), sequence (Q00613 whole entry, looked up, the tested form may be a part): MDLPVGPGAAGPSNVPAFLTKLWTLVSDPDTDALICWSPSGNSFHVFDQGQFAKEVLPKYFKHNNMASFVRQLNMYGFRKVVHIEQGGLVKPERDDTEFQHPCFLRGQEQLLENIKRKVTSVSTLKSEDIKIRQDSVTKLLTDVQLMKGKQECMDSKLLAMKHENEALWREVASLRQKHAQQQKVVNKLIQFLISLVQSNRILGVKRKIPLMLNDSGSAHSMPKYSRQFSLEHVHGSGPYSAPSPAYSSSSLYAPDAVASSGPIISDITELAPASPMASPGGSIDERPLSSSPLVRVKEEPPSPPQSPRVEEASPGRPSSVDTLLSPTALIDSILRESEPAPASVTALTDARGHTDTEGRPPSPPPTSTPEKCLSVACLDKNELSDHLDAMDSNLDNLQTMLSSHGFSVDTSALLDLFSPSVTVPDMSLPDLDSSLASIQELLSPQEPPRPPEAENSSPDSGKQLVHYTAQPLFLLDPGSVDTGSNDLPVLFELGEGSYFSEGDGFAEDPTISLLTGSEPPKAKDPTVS
Hypoxia-inducible factor 1-alpha (Homo sapiens), sequence (Q16665 whole entry, looked up): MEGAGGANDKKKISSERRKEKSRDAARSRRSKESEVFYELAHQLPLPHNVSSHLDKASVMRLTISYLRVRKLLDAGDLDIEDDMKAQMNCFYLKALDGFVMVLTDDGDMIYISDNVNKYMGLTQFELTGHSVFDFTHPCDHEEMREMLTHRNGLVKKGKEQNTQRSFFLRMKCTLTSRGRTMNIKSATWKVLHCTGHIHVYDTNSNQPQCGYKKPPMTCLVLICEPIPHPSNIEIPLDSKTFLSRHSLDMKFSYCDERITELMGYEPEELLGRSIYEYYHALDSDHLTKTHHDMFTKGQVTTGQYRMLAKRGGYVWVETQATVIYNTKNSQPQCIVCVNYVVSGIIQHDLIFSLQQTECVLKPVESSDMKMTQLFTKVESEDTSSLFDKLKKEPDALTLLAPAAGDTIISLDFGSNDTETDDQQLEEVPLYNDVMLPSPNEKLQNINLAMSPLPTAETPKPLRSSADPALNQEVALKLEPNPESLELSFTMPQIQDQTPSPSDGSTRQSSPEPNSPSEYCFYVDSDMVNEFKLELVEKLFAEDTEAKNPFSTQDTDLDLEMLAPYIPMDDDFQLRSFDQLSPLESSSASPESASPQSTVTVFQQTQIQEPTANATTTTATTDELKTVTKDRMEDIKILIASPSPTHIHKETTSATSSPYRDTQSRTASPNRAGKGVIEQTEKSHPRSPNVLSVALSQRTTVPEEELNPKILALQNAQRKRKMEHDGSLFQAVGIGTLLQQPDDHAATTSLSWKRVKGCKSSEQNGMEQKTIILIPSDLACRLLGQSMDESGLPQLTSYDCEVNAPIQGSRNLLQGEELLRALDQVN
Transcription factor E2F1 (Homo sapiens), sequence (Q01094 whole entry, looked up): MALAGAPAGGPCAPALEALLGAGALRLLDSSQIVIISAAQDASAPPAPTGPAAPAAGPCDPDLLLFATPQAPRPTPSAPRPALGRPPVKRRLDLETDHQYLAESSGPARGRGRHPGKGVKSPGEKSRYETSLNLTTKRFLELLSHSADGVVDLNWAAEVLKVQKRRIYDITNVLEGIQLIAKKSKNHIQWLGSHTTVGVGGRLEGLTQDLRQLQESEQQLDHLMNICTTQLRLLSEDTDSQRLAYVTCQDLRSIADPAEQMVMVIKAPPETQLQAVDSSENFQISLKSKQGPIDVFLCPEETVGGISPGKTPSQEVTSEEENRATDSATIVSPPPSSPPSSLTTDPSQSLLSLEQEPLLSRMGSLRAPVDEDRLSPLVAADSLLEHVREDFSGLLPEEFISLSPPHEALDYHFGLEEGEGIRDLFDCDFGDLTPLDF
Hepatocyte nuclear factor 6 (Homo sapiens), sequence (Q9UBC0 whole entry, looked up): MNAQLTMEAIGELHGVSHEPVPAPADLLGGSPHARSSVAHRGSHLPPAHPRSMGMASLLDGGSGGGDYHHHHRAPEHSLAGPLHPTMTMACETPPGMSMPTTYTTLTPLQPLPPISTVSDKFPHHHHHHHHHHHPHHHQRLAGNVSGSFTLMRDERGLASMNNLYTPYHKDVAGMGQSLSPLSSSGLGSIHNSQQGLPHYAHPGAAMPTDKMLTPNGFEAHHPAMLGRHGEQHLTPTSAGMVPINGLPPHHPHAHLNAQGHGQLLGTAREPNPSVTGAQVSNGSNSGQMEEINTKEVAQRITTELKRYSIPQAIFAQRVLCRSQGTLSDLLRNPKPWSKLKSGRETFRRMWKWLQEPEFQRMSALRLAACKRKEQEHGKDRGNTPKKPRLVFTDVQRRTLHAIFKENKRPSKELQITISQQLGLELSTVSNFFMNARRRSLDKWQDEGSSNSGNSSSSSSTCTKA
Bile acid receptor (Homo sapiens), sequence (Q96RI1 whole entry, looked up, the tested form may be a part): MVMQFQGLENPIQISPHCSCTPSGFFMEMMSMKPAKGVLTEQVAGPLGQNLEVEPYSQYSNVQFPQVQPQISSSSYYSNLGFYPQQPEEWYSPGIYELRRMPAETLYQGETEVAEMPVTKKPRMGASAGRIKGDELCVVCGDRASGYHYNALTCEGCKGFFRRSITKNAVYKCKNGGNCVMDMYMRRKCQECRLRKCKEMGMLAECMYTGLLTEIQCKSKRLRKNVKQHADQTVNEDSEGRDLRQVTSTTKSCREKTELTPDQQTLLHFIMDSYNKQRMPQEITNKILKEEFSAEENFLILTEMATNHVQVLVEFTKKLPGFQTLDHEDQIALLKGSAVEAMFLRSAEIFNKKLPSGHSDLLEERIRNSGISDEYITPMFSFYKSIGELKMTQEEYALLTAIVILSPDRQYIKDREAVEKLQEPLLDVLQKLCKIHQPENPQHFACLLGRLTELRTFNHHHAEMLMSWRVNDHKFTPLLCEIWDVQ

CC(C)CO
not listed: [20]
inactive: all other assays above

Clc1cc(Cl)c(Cl)c(Cl)c1Cl
active: [16] 27.7 µM
not listed: [20]
inactive: all other assays above

CCCC(C)C(=O)OCC (stereo not given)
not listed: [20]
inactive: all other assays above

CCCCC(CC)COC(=O)/C=C/c1ccc(OC)cc1 (stereo not given)
not listed: [20]
inactive: all other assays above

C=C(C)[C@@H]1CC=C(C)CC1
not listed: [12] | [18] | [20]
inactive: all other assays above

CCOC(=O)c1ccc(C)cc1
not listed: [12] | [20]
inactive: all other assays above

CC(C)c1cc(C(C)C)cc(C(C)C)c1
active: [2] 23.7 µM | [6] 168 µM | [7] 169 µM | [8] 160 µM | [10] 178 µM | [11] 146 µM | [13] 176 µM | [14] 162 µM
not listed: [12] | [18] | [20]
inactive: all other assays above

Oc1c(Cl)cc(Cl)c(Cl)c1Cl
active: [4] 100 µM | [17] 51.7 µM | [19] 70.8 µM
not listed: [11] | [18]
inactive: all other assays above

CC(C)=NNC(N)=S
active: [16] 9.14 µM
not listed: [11]
inactive: all other assays above

CCN(CC)c1cccc(C)c1
not listed: [9] | [19]
inactive: all other assays above

CCC(C)C(=O)OCCc1ccccc1 (stereo not given)
not listed: [11] | [18]
inactive: all other assays above

CC(C)C(=O)OCCc1ccccc1
not listed: [9] | [12]
inactive: all other assays above

Cc1c[nH]c(=O)[nH]c1=O
not listed: [11]
inactive: all other assays above

C=CCCCCCCCCC=O
active: [6] 88.7 µM
not listed: [11] | [17] | [19] | [20]
inactive: all other assays above

COC(=O)c1ccc(C(=O)OC)c(C(=O)OC)c1
not listed: [9] | [20]
inactive: all other assays above

O=C(C=Cc1ccccc1)OCCc1ccccc1
active: [6] 32.7 µM | [13] 77.6 µM | [19] 40.4 µM
not listed: [11] | [20]
inactive: all other assays above
